# Test results: PubChem BioAssay (NCI)
# The panel holds about 83,000 compounds, 20% with a hit somewhere; the sample as a whole holds those more often.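 Single-dose data. Exposure time 48 hours. Values below 10 considered active.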 Unmarked numbers belong to inactive results. Calls of active or inactive are those of the source.
# Experiments:
# Experiment in all cases: NCI-60 one-dose screen, 48 h (100 = growth as untreated, 0 = no growth, -100 = all killed)
# Conditions in all cases: 10 µM
# DU-145 prostate = test system: DU-145 prostate
# K-562 leukemia = test system: K-562 leukemia
# MDA-MB-231 breast = test system: MDA-MB-231 breast
# RXF 393 renal = test system: RXF 393 renal
# SF-268 CNS = test system: SF-268 CNS
# SF-295 CNS = test system: SF-295 CNS
# SF-539 CNS = test system: SF-539 CNS
# UACC-257 melanoma = test system: UACC-257 melanoma
# M14 melanoma = test system: M14 melanoma
SMILES,growth (DU-145 prostate),growth (K-562 leukemia),growth (MDA-MB-231 breast),growth (RXF 393 renal),growth (SF-268 CNS),growth (SF-295 CNS),growth (SF-539 CNS),growth (UACC-257 melanoma),growth (M14 melanoma)
CCOC(=O)c1cc2c(n1Cc1cccc(OC)c1)-c1oncc1CC2,48.4%,18.5%,52.7%,11.2%,44.8%,3.54% (active),15.8%,43.6%,16.8%
N#C/C(=C\N1C(=O)/C(=C/c2cccc([N+](=O)[O-])c2)SC1=S)c1nc2ccccc2s1,99.6%,77.1%,79.7%,105%,85.3%,86.9%,80.3%,68.3%,81%
NC(=O)C12C(=O)NC(=O)C1(C(=O)O)C21CCCC1 (configuration not stated),133%,108%,98.9%,122%,114%,110%,113%,103%,105%
Cc1ccc(NS(=O)(=O)c2ccccc2)c(NS(=O)(=O)c2ccccc2)c1,92.8%,108%,103%,130%,102%,104%,110%,107%,102%
C#CCNCCCN1C(=O)c2ccc3c4c(ccc(c24)C1=O)C(=O)N(CCCNCC#C)C3=O,-98.8% (active),-4.82% (active),0.356% (active),-91.4% (active),-26.4% (active),-82.9% (active),-97% (active),-87.8% (active),-91% (active)
COc1ccc(/C(=C/c2cc(OC)c(OC)cc2[N+](=O)[O-])C(=O)O)cc1,124%,94.6%,96.7%,126%,111%,121%,99.6%,118%,104%
CC(=O)Nc1nc(C)c(C(=O)NNC=O)s1,108%,54.8%,106%,109%,94.8%,112%,102%,106%,120%
Nc1ccc2c(c1)Cc1cc(N)c(Cl)cc1-2,119%,104%,88.4%,110%,113%,99.1%,95.9%,94.5%,107%
Oc1ccc(/C=N\Nc2ccccn2)c(O)c1,11.1%,24.3%,37.8%,28.5%,16.4%,-4.28% (active),-0.82% (active),30.3%,-36.2% (active)
Nc1nc(SCC#CCCl)c2[nH]cnc2n1,56.5%,38.2%,65.6%,46.7%,52.8%,60.2%,50.4%,50%,54.2%
CCOC(=O)c1cc2c(n1Cc1cc(OC)cc(OC)c1)-c1oncc1CC2,13.8%,16.7%,30.4%,18.7%,50.5%,-4.53% (active),-7.41% (active),60.5%,1.54% (active)
COc1ccc(Cn2cc3c(c2-c2cc(OC)c(OC)c(OC)c2)CCc2cnoc2-3)cc1N,1.73% (active),15%,19.5%,35%,15.4%,-16.9% (active),5.21% (active),65.9%,6.22% (active)
Nc1c(C(=O)Nc2ccccc2F)sc2nc3c(cc12)C(=O)CCC3,8.4% (active),26.3%,48.9%,9.63% (active),54.9%,3.17% (active),10.5%,66.9%,19.2%
CCSc1nc2c([nH]1)c(=O)n(C)c(=S)n2C,112%,115%,116%,117%,106%,114%,97.9%,108%,109%
CC(C)CCN(CCCNc1c2c(nc3cc(Cl)ccc13)CCCC2)CCC(C)C,72.1%,22.7%,21.8%,59.9%,73.9%,66.7%,69.8%,71.4%,4.03% (active)
COc1cc(/C=C/C(=O)c2cc(-c3ccc(F)cc3)ccc2O)cc(OC)c1OC,91.1%,34.5%,60.7%,104%,85.7%,95.1%,89%,68.4%,86.2%
O=C(Nc1cccc([N+](=O)[O-])c1)NN1CCCCCC1,94.7%,84.1%,77.7%,113%,98.1%,94%,86.9%,105%,110%
S=C(Cc1ccc(-c2ccccc2)cc1)N1CCOCC1,104%,95.3%,84.7%,103%,101%,93.6%,99%,107%,101%
Cn1cnc([N+](=O)[O-])c1Sc1nnc(-c2ccccc2)c(-c2ccccc2)n1,81.9%,51%,102%,,85.1%,87.7%,111%,79.9%,76.9%
CCN(CC)CCCOC(=O)Nc1ccccc1Cl,105%,99.6%,110%,109%,111%,113%,94.7%,111%,107%
CCOC(=O)c1c(O)c2cc(-c3ccccc3)nc(OCC)c2c(=O)n1C,107%,97.1%,95.9%,-0.249% (active),94.3%,95.6%,94.6%,54.9%,87.8%
CCOC(=O)c1sc(NC(=O)c2cc(OC)c(OC)c(OC)c2)nc1C,110%,51.2%,96.3%,119%,97.3%,110%,103%,108%,118%
COc1ccc(NC(=O)CCn2cnc3c(cc(-c4ccccc4)n3-c3ccccc3)c2=O)cc1,97.1%,90.6%,,64.4%,24.5%,81.5%,47.3%,13%,91.1%
[O-]c1c[n+](-c2ccc(Cl)cc2)no1,107%,106%,80.1%,116%,100%,112%,119%,104%,104%
COc1ccccc1CNCCCN1C(=O)c2ccc3c4c(ccc(c24)C1=O)C(=O)N(CCCNCCNCCCN)C3=O,16.3%,10.2%,20.3%,25.2%,1.02% (active),51.3%,14.1%,-6.36% (active),46.7%

SMILES,growth (DU-145 prostate),growth (K-562 leukemia),growth (MDA-MB-231 breast),growth (RXF 393 renal),growth (SF-268 CNS),growth (SF-295 CNS),growth (SF-539 CNS),growth (UACC-257 melanoma),growth (M14 melanoma)
O=C(N/N=C/c1ccccc1O)c1ccccc1,32.4%,15.8%,32.5%,41.2%,30%,26%,27.9%,-8.71% (active),26.5%
O=C(NNc1nc(N2CCCC2)nc(N2CCCC2)n1)c1ccccc1,107%,,100%,116%,106%,128%,113%,96.6%,132%
Cc1ccc(Cl)cc1Nc1nc(C(F)(F)F)ccc1C(=O)N/N=C/c1c(Cl)cccc1Cl,2.91% (active),6.49% (active),-12.2% (active),-53.7% (active),-7.33% (active),-17.7% (active),-17% (active),-27.3% (active),11.3%
CCCCOCC(=O)NC(NP(=O)(N(C)C)N(C)C)C(Cl)(Cl)Cl (configuration not stated),139%,84.2%,121%,130%,122%,70%,114%,108%,94.3%
CC(=O)Nc1ccc2c(c1)C(N1CC3CCC(CC3)C1)c1ccccc1-2 (configuration not stated),109%,58.9%,91.6%,81.9%,92.7%,101%,97.2%,84.1%,102%
O=C1c2cc(Cl)ccc2-c2c(O)cc(Cl)cc21,98.8%,57.2%,79.2%,68.8%,86.1%,99.1%,80.7%,105%,91.8%
O=C1/C(=C/c2cccs2)CCC/C1=C\c1cccs1,92.9%,94.8%,,91.9%,96.2%,104%,100%,96.9%,87.5%
COc1ccc(Cn2cc3c(c2-c2ccccc2)CC(C)(C)c2cnoc2-3)cc1,37.6%,18%,57.6%,20.3%,40.9%,-10.7% (active),6.34% (active),58.3%,40.1%
COc1cc([C@@H]2c3cc4c(cc3[C@H](SC(=N)N)[C@H]3COC(=O)[C@H]23)OCO4)cc(OC)c1OC,6.78% (active),13.8%,-5.46% (active),27.1%,30.3%,-20.4% (active),-22.5% (active),57.1%,16.9%
COc1ccccc1Cn1cc2c(c1-c1ccccc1)CCc1cnoc1-2,51.8%,19%,56%,38.3%,37.5%,-3.81% (active),11%,50%,34.5%
COc1ccc(-c2nc(SCC(=O)c3ccc(Br)cc3)[nH]c(=O)c2C#N)cc1,103%,96.1%,105%,106%,96.2%,100%,111%,111%,98.5%
O=C(NCc1cn(Cc2cccc(Oc3ccccc3)c2)nn1)c1cccnc1Nc1ccccc1,59.8%,31.9%,63.7%,33.6%,60.5%,50.1%,54.5%,77%,33.6%
Cc1cc(C#Cc2ccccc2)ccc1-n1c(/C=C/c2cc(O)ccc2O)nc2ccccc2c1=O,2.27% (active),7.36% (active),-24.2% (active),-27.9% (active),5.15% (active),-14.6% (active),-20.9% (active),20%,-3.57% (active)
CCOC(=O)c1c(Cl)c2c(n1Cc1cccc(OC)c1)-c1oncc1CC2,21.6%,17.6%,57.1%,46.5%,44.5%,-1.65% (active),5.6% (active),49.1%,17.9%
COc1cc(/C=C2\C(=O)Nc3cc(C)c(O)cc32)cc(OC)c1OC,44.6%,15.1%,39.6%,23.5%,60.6%,43.3%,71.3%,-11.1% (active),65.9%
O=[N+]([O-])c1ccc(S(=O)(=O)OCCCCOS(=O)(=O)c2ccc([N+](=O)[O-])cc2)cc1,107%,94.7%,106%,112%,106%,105%,104%,108%,104%
COC1OC2COC(c3ccccc3)OC2C(=O)C1NC(=O)c1ccccc1 (configuration not stated),95.6%,127%,94.1%,122%,99.1%,88.5%,101%,104%,99.8%
CCCCNC(=O)Oc1ccc(/C(=C(\C)c2ccc(OC)cc2)c2ccc(OCCN3CCCCC3)cc2)cc1,72.9%,-0.634% (active),53.4%,28.6%,66.9%,12.5%,5% (active),-9.86% (active),-54.8% (active)
O=[N+]([O-])c1ccc(-c2nc(-c3ccccc3)c(-c3ccccc3)n2-c2ccccc2)cc1,49.4%,-25% (active),14.3%,73.9%,65.8%,16.6%,57.8%,57.4%,49.6%
COc1ccc(/C=C(\c2cc(OC)c(OC)c(OC)c2)c2nnc(-c3cccs3)o2)cc1,77%,89.5%,71.7%,49.2%,42%,73.4%,47.6%,76.5%,93.2%
Cc1ccc(S(=O)(=O)Oc2ccccc2-c2ccccc2)cc1,34%,15.3%,55.9%,28.9%,42.5%,8.37% (active),8.87% (active),54.4%,6.11% (active)
COc1cc(/C=C/C(=O)c2cc(-c3ccc(C(F)(F)F)cc3)ccc2O)cc(OC)c1OC,81%,41%,61.3%,61%,76.2%,78.1%,92.3%,82.5%,81.8%
Cn1c(=O)c2[nH]c(C(O)c3ccc(Cl)cc3)nc2n(C)c1=O (configuration not stated),104%,113%,100%,120%,104%,104%,105%,97.7%,90.6%
C[C@]12CC[C@H]3[C@@H](CCC4=CC(=O)CC[C@@]43C)[C@@H]1CC[C@@H]2c1csc(N)n1,78.2%,26%,66.8%,76.8%,89.6%,50.3%,81%,49.6%,61%
